The record followed here is PubChem BioAssay (NCATS).

“And” between values parts separate entries of the source, which are not always exact repeats. Identical values can stand only once. A number with no mark means an inactive call. Records with an inconclusive call do not appear. The source made the active and inactive calls. Unless noted, calls come from the whole dose curve; as a rule, active = well fitted curve in the direction sought with a large enough effect; inconclusive = small, poorly fitted or top-dose-only effect, or another doubt; inactive = no such curve, though single readings can be large; an effect the other way counts as inactive or inconclusive.

Assay [1] addresses Tyrosine-protein kinase Yes (Homo sapiens) (UniProt P07947). The assay can be described thus: qHTS for small molecule inhibitors of Yes1 kinase: Primary Screen (AID 686947). Note: nearly all actives have a fitted effect of over 60% in size. Note: potency is the fitted concentration of half-maximal effect. The method in brief: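 ADP-Glo luminescence readout; final 4 nM Yes1, 0.1 mM ATP, 0.3 mg/mL poly(E4Y), Tris pH 7.5, MgCl2, DTT, Brij-35. 20 min compound preincubation, 60 min reaction at RT. Normalized to DMSO wells with and without enzyme.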
(In general: Quantitative high-throughput screening tests each substance at several concentrations.)

A short description of assay [2]: qHTS for small molecule inhibitors of Yes1 kinase: Counter Assay (AID 686950).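 Note: no kinase present so only ADP-Glo detection of a fixed ADP amount is tested; luminescence from ADP-Glo reporting ADP in a fixed ATP and ADP mixture; series mostly up to about 77 µM; 0% = DMSO wells with ATP plus ADP and -100% = ATP-only wells without ADP.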 The method in brief: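 Enzyme-free ADP-Glo interference check: compounds were preincubated 20 min in buffer, then an ATP/ADP mix (0.08 mM ATP, 0.02 mM ADP final) was added for 60 min at room temperature before two-step ADP-Glo luminescence detection.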
The target in assay [3] is Arylsulfatase A (Homo sapiens) (UniProt P15289). The assay can be described thus: qHTS screen for enhancers of Arylsulfatase A (ASA1): LOPAC Validation Assay (AID 720538). The method in brief:
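SV40-transformed fibroblasts from an MLD patient (ASA-I179S) were treated with compound for 48 h at 37 C. They were then lysed with 0.5 mM pNCS substrate (final) for 14 h at room temperature and stopped with NaOH; signal read by fluorescence (Ex 525/Em 598 nm), with increase denoting enhanced activity.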

Assay [4] can be described thus: qHTS for compounds that reverse cellular toxicity of Amyloid beta (A-beta) peptide in yeast: LOPAC Validation Assay (AID 720559).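 Note: plate controls were DMSO for no effect and equimolar ferric chloride plus clioquinol rescue for full effect.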 A digest of the protocol:
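Yeast expressing toxic A-beta grown with pinned compounds at 30 C for 48 hr. Growth measured as absorbance at 600 nm; data normalized to DMSO and to an equimolar FeCl3/clioquinol mixture as positive control.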

Assay [5] is described as follows: qHTS for Activators of Parkin Expression: LOPAC Validation Assay (NLuc Reporter) (AID 720572;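 note: 0% = DMSO and 100% = positive control compound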). A digest of the protocol:
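Neuronal line stably carrying a FLuc/NLuc coincidence reporter under the Parkin promoter, seeded 24 h, then dosed in 7-point series for 24 h at 37 C. NLuc luminescence read after FLuc; normalized to DMSO and positive control (100%).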

Assay [6] in a line: qHTS for Activators of Parkin Expression: LOPAC Validation Assay (FLuc Reporter) (AID 720573;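 note: 0% = DMSO and 100% = positive control compounds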). The method in brief: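 Neuronal cell line stably expressing FLuc/NLuc coincidence reporter under the Parkin promoter, 1,500 cells/well, dosed 24 h after seeding in 7-point series for 24 h at 37 C. FLuc luminescence read; normalized to DMSO and positive control (100%).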
For assay [7], the target named is T1, Hexokinase-4 (Homo sapiens) + Glucokinase regulatory protein (Homo sapiens) (UniProt P35557+Q14397). The assay is described as follows: qHTS assay for inhibitors of recombinant human GCK-GKRP interaction: Diaphorase-coupled assay (AID 743205). The method in brief: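 Compounds pre-incubated 20 min with substrate, then 10 nM GST-GCK with 10 nM FLAG-GKRP added. GCK activity coupled via G6PDH and diaphorase to resorufin (5 mM glucose, 0.4 mM ATP, 0.15 mM NADP+, pH 7.6), read kinetically over 30 minutes at Ex 525/Em 590 nm.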
T1 sequence (P35557 whole entry, looked up): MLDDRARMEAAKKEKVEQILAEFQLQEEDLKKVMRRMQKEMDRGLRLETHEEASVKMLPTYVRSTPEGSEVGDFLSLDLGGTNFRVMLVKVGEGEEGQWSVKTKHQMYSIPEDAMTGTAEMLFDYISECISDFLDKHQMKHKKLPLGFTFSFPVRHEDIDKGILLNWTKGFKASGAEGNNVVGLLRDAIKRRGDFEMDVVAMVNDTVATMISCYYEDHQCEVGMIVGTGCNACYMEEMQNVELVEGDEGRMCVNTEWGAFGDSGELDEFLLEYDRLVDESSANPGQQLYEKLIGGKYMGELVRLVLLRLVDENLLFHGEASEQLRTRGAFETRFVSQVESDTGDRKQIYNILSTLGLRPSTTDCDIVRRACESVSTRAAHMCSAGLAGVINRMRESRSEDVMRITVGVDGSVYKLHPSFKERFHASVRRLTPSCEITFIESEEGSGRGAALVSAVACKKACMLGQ
T1 sequence (Q14397 whole entry, looked up): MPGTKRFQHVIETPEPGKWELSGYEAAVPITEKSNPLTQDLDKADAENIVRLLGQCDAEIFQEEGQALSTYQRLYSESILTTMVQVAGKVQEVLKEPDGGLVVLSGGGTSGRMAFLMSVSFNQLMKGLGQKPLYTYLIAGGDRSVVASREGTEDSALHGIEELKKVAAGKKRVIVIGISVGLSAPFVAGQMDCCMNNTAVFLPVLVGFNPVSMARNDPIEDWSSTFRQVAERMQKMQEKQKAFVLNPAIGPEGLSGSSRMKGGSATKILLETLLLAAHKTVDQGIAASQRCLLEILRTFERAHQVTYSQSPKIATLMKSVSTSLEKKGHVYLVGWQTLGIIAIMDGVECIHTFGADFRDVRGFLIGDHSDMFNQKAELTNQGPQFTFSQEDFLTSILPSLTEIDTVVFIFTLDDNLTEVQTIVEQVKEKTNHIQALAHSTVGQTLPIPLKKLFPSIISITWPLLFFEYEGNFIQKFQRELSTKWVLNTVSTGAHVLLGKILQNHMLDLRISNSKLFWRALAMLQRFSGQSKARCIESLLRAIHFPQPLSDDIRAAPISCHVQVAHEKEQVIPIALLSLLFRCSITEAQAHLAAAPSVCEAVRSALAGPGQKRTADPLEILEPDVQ

Assay [8] addresses T1, Hexokinase-4 (Homo sapiens) + Glucokinase regulatory protein (Homo sapiens). The assay is described as follows: qHTS assay for inhibitors of recombinant human GCK-GKRP interaction: ADP-Glo assay (AID 743206).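 Note: plate controls were DMSO plus enzyme for no effect and no enzyme for full effect.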 A digest of the protocol:
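GST-GCK and FLAG-GKRP (15 nM each in the dispensed mix, with 2 uM S6P) react with 0.4 mM ATP and 5 mM glucose (final) in Hepes pH 7.6 for 60 min at room temperature. ADP is measured by ADP-Glo luminescence.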

For assay [9] the target is unchanged. The assay can be described thus: qHTS assay for inhibitors of recombinant human GCK-GKRP interaction: HTRF assay (AID 743207).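 Note: 0% = DMSO with GCK present and -100% = DMSO wells lacking GCK.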 A digest of the protocol: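 HTRF binding of 5 nM GST-GCK and 5 nM FLAG-GKRP with 2 uM S6P in pH 7.1 Hepes buffer (MgCl2, KCl, DTT, Tween 20, BSA). Anti-FLAG XL665 and anti-GST donor added, 60 min at room temperature; 665/615 nm read, normalized to with- and without-GCK controls.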

A short description of assay [10]: qHTS assay for small molecule agonists of the antioxidant response element (ARE) signaling pathway (AID 651741; active = well fitted activation curve with a large enough effect in the signal ratio; the % refers to the signal ratio; note: potency is the fitted concentration of half-maximal effect; for activation: % of control where 0% means no effect). The method in brief:
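ARE-bla HepG2 cells (beta-lactamase reporter under ARE control) were plated at 2,000 cells/well, preincubated 5 h at 37 C/5% CO2, then treated with DMSO-dissolved compounds for 16 h at 37 C; LiveBLAzer B/G FRET substrate added, fluorescence read after 2 h at room temperature.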

A short description of assay [11]: qHTS assay for small molecule activators of the p53 signaling pathway (AID 651743; active = well fitted activation curve with a large enough effect in the signal ratio, not every such curve was filed as active; the % refers to the signal ratio; note: potency is the fitted concentration of half-maximal effect; for activation: series mostly up to about 92 µM; % of control where 0% means no effect). The following applies: HCT-116 p53RE-bla, beta-lactamase FRET ratio, 16 h; activation: hits give high values. A digest of the protocol:
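p53RE-bla HCT-116 cells with a stably integrated beta-lactamase reporter under p53 response elements were plated, rested 5 hours at 37 C/5% CO2, then exposed to compounds in DMSO for 16 hours at 37 C. LiveBLAzer B/G FRET substrate was read after 2 hours at room temperature.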

The nature of assay [12]: qHTS assay for environmental chemicals that activate the Aryl hydrocarbon Receptor (AhR) signaling pathway (AID 651777). Note: % of control where 0% means no effect; nearly all actives have a fitted effect of over 15% in size. The following applies: 1A2-DRE human hepatoma cells, luciferase, 24 h; activation: hits give high values. A digest of the protocol: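 Luminescence read-out: One-Glo added for 30 min at RT after 24 hr compound treatment (37 C, 5% CO2) of human hepatoma cells expressing a DRE/CYP1A2 promoter–luciferase reporter; increased signal indicates AhR activation.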

Assay [13] in a line: qHTS assay for small molecule agonists of the antioxidant response element (ARE) signaling pathway measured by Nrf2-dependant transcriptional activity (AID 720636; active = well fitted curve in the direction sought with a large enough effect in the repeat runs; an effect the other way counts as inactive or inconclusive;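 note: HepG2 cells with an ARE-driven luciferase reporter; % of control where 0% means no effect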). A digest of the protocol:
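HepG2 ARE-luc reporter line, 1% dialyzed FBS; 6 hr attachment at 37 C, compound pinned in, 16 hr at 37 C/5% CO2; ONE-Glo, 30 min RT, luminescence read.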

Assay [14] in a line: qHTS assay for small molecule activators of the nuclear factor-kappa B (NF-kB) signaling pathway (AID 651749; active = well fitted activation curve with a large enough effect in the signal ratio; the % refers to the signal ratio; note: series mostly up to about 77 µM; % of control where 0% means no effect). The conditions noted are these: NF-kB-bla ME-180 cells, beta-lactamase FRET ratio, 16 h; hits give high values. A digest of the protocol: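 ME-180 cells stably carrying a beta-lactamase reporter under an NF-kB response element were exposed to compound or DMSO vehicle for 16 hr at 37C, 5% CO2. Pathway activation was read by FRET, since reporter expression disrupts FRET.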

The target in assay [15] is Tumor necrosis factor (Homo sapiens) (UniProt P01375). The assay is described as follows: qHTS assay to identify small molecules that stimulate Tumor Necrosis Factor-alpha (TNF-alpha) secretion (AID 651757; active = well fitted curve in the direction sought with a large enough effect in the signal ratio; the % refers to the signal ratio; note: 0% is about no effect). A digest of the protocol:
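Secreted TNF-alpha from compound-treated THP-1 cells (17 hrs, 37 C) was quantified with a homogeneous time-resolved fluorescence antibody assay.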

A short description of assay [16]: qHTS assay to identify small molecules that stimulate interleukin-8 (IL-8) secretion (AID 651758; active = well fitted activation curve with a large enough effect in the signal ratio; the % refers to the signal ratio; note: potency is the fitted concentration of half-maximal effect). The method in brief:
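THP-1, 2000 cells/well; cpd 16 h, 37 C; add cryptate + XL665 anti-IL-8 Abs; RT 1-3 h; TR-FRET read.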

A short description of assay [17]: qHTS assay for small molecule antagonists of the retinoid-related orphan receptor gamma (ROR-gamma) signaling pathway - cell viability counter screen (AID 720652; active = well fitted curve in the direction sought with a large enough effect in the repeat runs; an effect the other way counts as inactive or inconclusive;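 note: series mostly up to about 92 µM; compound exposure lasted 16 hr before ATP read; % is set by controls: 0 for no effect and ±100 for the full control effect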). A digest of the protocol: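 Cytotoxicity is quantified via intracellular ATP (CellTiter-Glo luminescence) in doxycycline-induced CHO ROR response element-luciferase reporter cells treated with compound for 16 hr at 37 C, 5% CO2.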

The nature of assay [18]: qHTS assay for small molecule disruptors of the mitochondrial membrane potential - 1 hr assay (AID 651754; calls by dose curve; note: % is set by controls: 0 for no effect and ±100 for the full control effect; nearly all actives have a fitted effect of over 35% in size). A digest of the protocol:
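Steps: seed HepG2 cells and let attach overnight; pin-transfer compound or vehicle; incubate 1 hr at 37C; add Mito-MPS dye for 30 min; read two-channel fluorescence for monomer and aggregate forms.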

Assay [19] is described as follows: qHTS assay for small molecule disruptors of the mitochondrial membrane potential - 5 hr assay (AID 651755; calls by dose curve; note: % is set by controls: 0 for no effect and ±100 for the full control effect; nearly all actives have a fitted effect of over 40% in size). A digest of the protocol:
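HepG2 cells, attached overnight at 37C, were exposed to compound or DMSO for 5 hr at 37C, 5% CO2. Mito-MPS dye was then added for 30 min, and fluorescence read at 490/535 nm (monomers) and 540/590 nm (aggregates).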

Assay [20] has as its target Nuclear receptor ROR-gamma (Homo sapiens) (UniProt P51449). The assay is described as follows: qHTS assay for small molecule antagonists of the retinoid-related orphan receptor gamma (ROR-gamma) signaling pathway (AID 651802). Note: nearly all actives have a fitted effect of over 60% in size. Note: potency is the fitted concentration of half-maximal effect. A digest of the protocol:
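Antagonism is scored as a fall in luminescence from a RORE-luciferase reporter in CHO cells expressing ROR under a TET-inducible promoter, measured 16hr after doxycycline induction in the presence of compound.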

Arylsulfatase A (Homo sapiens), sequence (P15289 whole entry, looked up): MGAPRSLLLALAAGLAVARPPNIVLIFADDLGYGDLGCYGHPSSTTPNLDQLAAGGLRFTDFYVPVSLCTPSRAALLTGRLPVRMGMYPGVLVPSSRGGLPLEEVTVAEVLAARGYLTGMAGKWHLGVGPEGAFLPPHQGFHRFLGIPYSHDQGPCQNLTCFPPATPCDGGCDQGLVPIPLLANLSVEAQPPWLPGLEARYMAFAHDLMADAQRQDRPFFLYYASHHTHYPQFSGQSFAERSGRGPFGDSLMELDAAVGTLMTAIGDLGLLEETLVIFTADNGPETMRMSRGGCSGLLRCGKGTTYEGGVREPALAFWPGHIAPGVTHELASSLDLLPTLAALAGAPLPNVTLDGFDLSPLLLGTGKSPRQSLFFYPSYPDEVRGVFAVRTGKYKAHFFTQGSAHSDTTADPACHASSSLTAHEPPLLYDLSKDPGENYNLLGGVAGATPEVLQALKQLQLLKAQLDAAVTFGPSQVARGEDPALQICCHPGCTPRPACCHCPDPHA
Tumor necrosis factor (Homo sapiens), sequence (P01375 whole entry, looked up): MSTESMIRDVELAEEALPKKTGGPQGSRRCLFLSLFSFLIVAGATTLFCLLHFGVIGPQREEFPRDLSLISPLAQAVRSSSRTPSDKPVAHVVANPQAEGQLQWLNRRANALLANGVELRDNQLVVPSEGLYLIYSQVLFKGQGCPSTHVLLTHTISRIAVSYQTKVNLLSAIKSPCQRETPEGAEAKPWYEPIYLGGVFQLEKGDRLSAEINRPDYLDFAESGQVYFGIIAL
Tyrosine-protein kinase Yes (Homo sapiens), sequence (P07947 whole entry, looked up): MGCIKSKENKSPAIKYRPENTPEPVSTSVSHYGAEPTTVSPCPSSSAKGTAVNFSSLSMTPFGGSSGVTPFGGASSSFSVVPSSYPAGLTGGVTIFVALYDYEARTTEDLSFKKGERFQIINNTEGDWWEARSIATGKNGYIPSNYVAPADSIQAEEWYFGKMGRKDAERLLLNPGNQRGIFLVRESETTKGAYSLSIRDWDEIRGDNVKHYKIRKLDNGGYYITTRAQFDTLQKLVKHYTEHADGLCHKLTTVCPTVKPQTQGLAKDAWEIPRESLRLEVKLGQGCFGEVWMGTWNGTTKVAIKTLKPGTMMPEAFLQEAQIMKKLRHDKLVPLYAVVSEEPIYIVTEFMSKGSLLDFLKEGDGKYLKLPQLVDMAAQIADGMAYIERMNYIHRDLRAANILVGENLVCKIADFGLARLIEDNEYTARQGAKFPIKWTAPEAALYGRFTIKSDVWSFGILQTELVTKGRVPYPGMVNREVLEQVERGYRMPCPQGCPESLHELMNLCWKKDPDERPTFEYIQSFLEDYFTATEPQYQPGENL
Nuclear receptor ROR-gamma (Homo sapiens), sequence (P51449 whole entry, looked up): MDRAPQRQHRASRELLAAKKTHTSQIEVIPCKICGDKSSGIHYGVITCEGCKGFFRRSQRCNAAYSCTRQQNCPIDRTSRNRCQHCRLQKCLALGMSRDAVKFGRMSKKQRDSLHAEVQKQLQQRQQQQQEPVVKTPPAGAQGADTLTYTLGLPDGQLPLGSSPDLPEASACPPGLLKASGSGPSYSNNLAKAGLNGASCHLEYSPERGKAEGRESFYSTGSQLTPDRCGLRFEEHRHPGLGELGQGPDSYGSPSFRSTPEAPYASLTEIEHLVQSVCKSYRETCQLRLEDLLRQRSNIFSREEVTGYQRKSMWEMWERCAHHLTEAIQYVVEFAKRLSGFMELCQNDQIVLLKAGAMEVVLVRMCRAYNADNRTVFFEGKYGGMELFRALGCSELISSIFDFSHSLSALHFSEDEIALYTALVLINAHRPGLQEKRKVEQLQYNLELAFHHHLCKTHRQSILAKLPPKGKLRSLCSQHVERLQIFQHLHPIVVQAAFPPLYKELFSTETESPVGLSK

Turning to `Cc1cc(C)c(/C=C2\C(=O)Nc3ccccc32)[nH]1`, the Potency in assay [1] was 1.37 µM (active). The call in assay [2], in assay [4], in assay [6], in assay [7] and in [8] was inactive. The Potency result in [3], in assay [5] and in [9] was “inactive” in each case.

As to `O=C(CCCN1CCC(O)(c2cccc(C(F)(F)F)c2)CC1)c1ccc(F)cc1`, the Potency result in assay [3], in [5] and in assay [9] was “inactive” in each case. For the same compound, the call in assay [4], in [6], in assay [7] and in [8] was inactive.

On to `C[n+]1cc2c3c(ccc2c2ccc4cc5c(cc4c21)OCO5)OCO3`, for which the Potency result in assay [3], in [5] and in assay [9] was “inactive” throughout. The result in assay [4], in assay [6], in assay [7] and in assay [8] was inactive.

Regarding `C[C@]12C=CC(=O)C=C1CC[C@H]1[C@@H]3C[C@@H](O)[C@](O)(C(=O)CO)[C@@]3(C)C[C@H](O)[C@@]12F`, the Potency result in [10], in assay [3], in assay [5] and in [9] was “inactive” in each case. The results for the activation in [11] and in [12] were -0.529% and 0.771%, respectively. The result in assay [4], in assay [6], in [13], in [7] and in [8] was inactive.

With `O=c1[nH]c(=O)n([C@H]2C[C@H](O)[C@@H](CO)O2)cc1Br`, the Potency result in assay [10], in assay [5] and in [9] was “inactive” in each case. For the same compound, the activation in assay [11] was 3.27%; in assay [14], 0.708%; in [12], 0.877%. Moreover, the result in [15], in [4], in [6], in assay [13], in assay [17] and in [7] was inactive. Besides, the result in [8] was inactive. In [16], the Potency is 53.1 µM (active).

On to `Nc1ncn([C@@H]2O[C@H](CO)[C@@H](O)[C@H]2O)c(=O)n1`, for which the Potency in assay [10] was 1.37 µM (active) and 1.88 µM (active); in assay [11] it was 6.31 µM (active); in [20], 3.35 µM (active). Also, the activation was -3.34% and -0.684% in [14]; 5.55% and 8.87% in [12]. Also, the Potency entry in [18], in assay [19], in assay [1] and in assay [9] was “inactive” each time. Moreover, the result in assay [15], in [2], in assay [4], in [6], in assay [13] and in [7] was inactive. Also, the outcome in assay [8] was inactive.

As for `CC(C(=O)O)c1ccc(CC2CCCC2=O)cc1` (stereo unspecified), the Potency result in [3], in assay [5] and in assay [9] was “inactive” throughout. The compound was classed as inactive in assay [4], in [6], in assay [7] and in [8].

Regarding `CCn1nc(C(=O)O)c(=O)c2cc3c(cc21)OCO3`, in assay [3], the Potency result is “inactive”.

For `CN/C(=C\[N+](=O)[O-])NCCSCc1ccc(CN(C)C)o1`, the Potency entry in assay [3] and in [5] was “inactive” throughout. Besides, the compound was called inactive in [4].

In the case of `CN=C(NC#N)NCCSCc1nc[nH]c1C`, the Potency entry in assay [10], in assay [20], in [5] and in [9] was “inactive” each time. Moreover, the call in assay [15], in assay [6], in assay [13], in assay [17], in assay [7] and in assay [8] was inactive. Moreover, in assay [12], the activation is 2.08%.
